# Laboratory results: the supplement of paper PMC6607015
# Counter-ions that a name gives are not always drawn.
# Columns and labels:
# Conditions in all cases: compound concentration in added solution (µM; 5 µl added to 20 µl cells): 10; 18 h
# A431 [1] = assay: LBPA endosome anti-LBPA integrated intensity (sum per cell), Z-score; higher = more LBPA staining
# Method in brief: (§1)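 The data are Z-scores, normalised in AcuityXpress, of integrated LBPA or filipin intensity in each cell, either whole-cell or restricted to LBPA endosomes. HeLa MZ or A431 cells, 3,500 per well in 20 µl, were seeded onto 5 µl of 10 µM compound solution in duplicate 384-well plates and incubated 18 h. Fixed cells were stained and imaged, with intensities extracted by MetaXpress segmentation.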
# HeLa MZ [2] = assay: as above
# Method in brief: as §1
# A431 [3] = assay: whole-cell filipin (free cholesterol) integrated intensity, Z-score; higher = more cholesterol staining
# Method in brief: as §1
# HeLa MZ [4] = assay: as above
# Method in brief: as §1
# A431 [5] = assay: filipin (cholesterol) integrated intensity within LBPA endosomes, Z-score; higher = more cholesterol in LBPA endosomes
# Method in brief: as §1
# HeLa MZ [6] = assay: as above
# Method in brief: as §1
SMILES,LBPA endosome anti-LBPA integrated intensity (z-score) (A431 [1]),LBPA endosome anti-LBPA integrated intensity (z-score) (HeLa MZ [2]),whole-cell filipin (z-score) (A431 [3]),whole-cell filipin (z-score) (HeLa MZ [4]),filipin (z-score) (A431 [5]),filipin (z-score) (HeLa MZ [6])
COc1ccc2cc([C@H](C)C(=O)O)ccc2c1 [Naproxen],-0.53,-0.655,-0.923,-0.439,-0.525,-0.644
CN(C)CC/C=C1/c2ccccc2COc2ccc(CC(=O)O)cc21 [Olopatadine hydrochloride],-0.245,0.672,0.305,0.861,-0.37,-0.275
Clc1cc(Cl)c(OCC#CI)cc1Cl [Haloprogin],-0.472,-1.16,-0.945,-0.949,-0.529,-0.714
CCCCCN(C)CCC(O)(P(=O)(O)O)P(=O)(O)O [Ibandronate sodium],-0.326,0.467,-0.0185,0.267,-0.423,-0.352
CNCCC=C1c2ccccc2CCc2ccccc21 [Nortriptyline hydrochloride],3.79,1.4,1.95,1.82,3.53,3.69
CCCCNc1cc(C(=O)O)cc(S(N)(=O)=O)c1Oc1ccccc1 [Bumetanide],-0.516,-0.493,-0.507,-0.553,-0.588,-0.565
Cc1c(C)c2c(c(C)c1O)CCC(C)(C(=O)O)O2 (stereo not given) [Trolox],-0.472,0.342,-0.624,0.128,-0.552,-0.401
O=S(=O)(O)c1cc(O)ccc1O [Ethamsylate],-0.297,0.237,0.0355,-0.226,-0.436,-0.57
Cc1ccccc1OCC(O)CO (stereo not given) [Mephenesin],-0.324,0.139,-0.27,0.183,-0.409,-0.223
CC[C@]12CCCN3CCc4c(n(c5ccccc45)[C@@](O)(C(=O)OC)C1)[C@@H]32 [Vincamine],-0.234,0.384,-0.552,-1.23,-0.453,-0.216
Nc1nc(N)nc(-c2cc(Cl)ccc2Cl)n1 [Irsogladine maleate],-0.232,0.679,-0.0416,0.316,-0.334,-0.292
Clc1ccc(CCC(Cn2ccnc2)Sc2c(Cl)cccc2Cl)cc1 (stereo not given) [Butoconazole nitrate],1.95,2.23,1.71,2.17,2.22,2.14
CC1(C)[C@@H](OC(=O)CCC(=O)O)CC[C@]2(C)[C@H]3C(=O)C=C4[C@@H]5C[C@@](C)(C(=O)O)CC[C@]5(C)CC[C@@]4(C)[C@]3(C)CC[C@@H]12 [Carbenoxolone disodium salt],-0.362,0.399,-0.0877,0.214,-0.408,-0.356
C[C@@H](c1ncncc1F)[C@](O)(Cn1cncn1)c1ccc(F)cc1F [Voriconazole],-0.526,-0.198,-0.573,-0.527,-0.605,-0.411
CCn1cc(C(=O)O)c(=O)c2cnc(N3CCCC3)nc21 [Piromidic acid],-0.472,-0.684,-0.293,0.123,-0.374,-0.418
Oc1c(I)cc(Cl)c2cccnc12 [Clioquinol],-0.492,-0.976,-0.314,0.216,-0.526,-0.604
Nc1ncnc2c1ncn2C1OC(COP(=O)(O)O)C(O)C1O (stereo not given) [Adenosine 5'-monophosphate monohydrate],-0.591,0.12,-0.666,0.0121,-0.493,-0.612
O=C(Nc1ccccc1)OCC(CN1CCCCC1)OC(=O)Nc1ccccc1 (stereo not given) [Diperodon hydrochloride],1.44,2.96,0.922,-0.386,1.23,1.1
CCOC(=O)C1=C(COCCN)NC(C)=C(C(=O)OC)C1c1ccccc1Cl (stereo not given) [Amlodipine],1.97,0.223,0.774,0.736,2.32,1.8
Clc1ccc(C(Cn2ccnc2)OCc2csc3c(Cl)cccc23)c(Cl)c1 (stereo not given) [Sertaconazole nitrate],-0.364,1.08,0.486,1.1,-0.139,0.708
NS(=O)(=O)c1cc(C2(O)NC(=O)c3ccccc32)ccc1Cl (stereo not given) [Chlorthalidone],-0.286,-0.349,-0.587,-0.924,-0.516,-0.608
COc1ccc(-c2cc(=S)ss2)cc1 [Anethole-trithione],-0.536,-0.179,-0.0973,0.207,-0.447,-0.257
CC[C@@H](CO)NCCN[C@@H](CC)CO [Ethambutol dihydrochloride],-0.297,-0.0372,-0.506,-0.399,-0.429,-0.483
CC(=O)Oc1ccc(C(c2ccc(OC(C)=O)cc2)c2ccccn2)cc1 [Bisacodyl],-0.461,0.379,-0.546,0.375,-0.421,-0.162
CC(N)CCCC(C)(C)O (stereo not given) [Heptaminol hydrochloride],-0.451,-1.1,-0.647,-0.285,-0.442,-0.477

SMILES,LBPA endosome anti-LBPA integrated intensity (z-score) (A431 [1]),LBPA endosome anti-LBPA integrated intensity (z-score) (HeLa MZ [2]),whole-cell filipin (z-score) (A431 [3]),whole-cell filipin (z-score) (HeLa MZ [4]),filipin (z-score) (A431 [5]),filipin (z-score) (HeLa MZ [6])
CN(C)CCC(c1ccc(Cl)cc1)c1ccccn1 (stereo not given) [Chlorpheniramine maleate],-0.653,0.363,-0.45,-0.192,-0.443,0.105
COc1cccc(N(C)C(=S)Oc2ccc3c(c2)CCCC3)n1 [Liranaftate],0.29,-0.439,-0.212,0.593,-0.0958,-0.421
COc1ccc(Cl)cc1C(=O)NCCc1ccc(S(=O)(=O)NC(=O)NC2CCCCC2)cc1 [Glibenclamide],-0.686,-1.35,-0.573,0.104,-0.559,-0.567
O=C1CN(/N=C/c2ccc([N+](=O)[O-])o2)C(=O)N1 [Nitrofurantoin],-0.475,-1.22,-0.354,-0.515,-0.501,-0.575
CN1CCC(=C2c3ccccc3Sc3ccccc32)CC1 [Pimethixene maleate],2.35,1.97,0.776,-0.782,1.82,0.962
CC(=O)SCC(Cc1ccccc1)C(=O)NCC(=O)OCc1ccccc1 (stereo not given) [Racecadotril],-0.747,-1.18,-0.139,-0.415,-0.589,-0.468
Nc1ccc(C(=O)NCC(=O)O)cc1 [Aminohippuric acid],-0.53,-0.169,-0.32,-0.186,-0.48,-0.359
CC(C)Cn1cnc2c(N)nc3ccccc3c21 [Imiquimod],0.0371,0.531,0.233,0.058,-0.267,-0.158
C=C1/C(=C\C=C2/CCC[C@]3(C)[C@@H]([C@H](C)/C=C/[C@@H](O)C4CC4)CC[C@@H]23)C[C@@H](O)C[C@@H]1O [Calcipotriene],0.563,1.43,0.734,0.316,0.659,0.179
"OCC(O)CN1CCN(c2ccccc2)CC1 (racemic) [Dropropizine (R,S)]",-0.485,-0.821,-0.651,-0.914,-0.515,-0.59
Nc1c(Br)cc(Br)cc1CN[C@H]1CC[C@H](O)CC1 [Ambroxol hydrochloride],-0.487,0.757,-0.529,-0.141,-0.428,-0.0836
CS(=O)(=O)OCCCCOS(C)(=O)=O [Busulfan],-0.537,-0.499,-0.466,0.544,-0.535,-0.476
Cc1cc2cc3c(C)cc(=O)oc3c(C)c2o1 [Trioxsalen],-0.317,0.147,-0.465,-0.318,-0.425,-0.476
CC(=O)Oc1cc(C(C)C)c(OCCN(C)C)cc1C [Moxisylyte hydrochoride],-0.364,-0.0871,-0.91,-1.03,-0.482,-0.452
CCOC(=O)[C@H](CCc1ccccc1)N[C@@H](C)C(=O)N1[C@H](C(=O)O)C[C@@H]2CCC[C@@H]21 [Ramipril],-0.401,-1.57,-0.0336,-0.633,-0.446,-0.529
Clc1ccc(Nc2nnc(Cc3ccncc3)c3ccccc23)cc1 [Vatalanib],-0.715,-0.947,-0.382,-0.477,-0.573,-0.345
NS(=O)(=O)Cc1noc2ccccc12 [Zonisamide],-0.257,0.173,-0.0819,0.0656,-0.385,-0.275
O=C1NCCN1c1ncc([N+](=O)[O-])s1 [Niridazole],-0.413,0.107,-0.918,-0.144,-0.517,-0.432
CC(N)C12CC3CC(CC(C3)C1)C2 (stereo not given) [Rimantadine Hydrochloride],-0.677,-0.134,-0.496,0.106,-0.59,-0.56
COC1=C(OC)C(=O)C(CCCCCCCCCCO)=C(C)C1=O [Idebenone],-0.691,-0.73,-0.893,-0.402,-0.585,-0.582
C[N+]1(C)CCC(=C(c2ccccc2)c2ccccc2)CC1 [Diphemanil methylsulfate],-0.603,-1.21,-0.868,-0.964,-0.428,-0.688
Cc1cnc(NC(=O)C2=C(O)c3ccccc3S(=O)(=O)N2C)s1 [Meloxicam],-0.49,0.298,-0.567,-0.195,-0.477,-0.459
CNCCC=C1c2ccccc2C=Cc2ccccc21 [Norcyclobenzaprine],3.26,2.08,1.91,1.02,3.06,3.6
CCc1cc(C(N)=S)ccn1 [Ethionamide],-0.517,-0.148,-0.588,0.221,-0.493,-0.459
NS(=O)(=O)c1cc2c(cc1Cl)NC(C(Cl)Cl)NS2(=O)=O (stereo not given) [Trichlormethiazide],-0.262,0.0655,-0.129,-0.0923,-0.393,-0.381
